1 sequence from article PMC7862700, “An all-to-all approach to the identification of sequence-specific readers for epigenetic DNA modifications on cytosine” can be followed below.

Holding throughout (experiment): DAPPL (digital affinity profiling via proximity ligation, sequencing); 10 mM Tris-HCl pH 7.5, 50 mM NaCl, 1 mM DTT, 4% glycerol, room temperature, 30 min; GST-TFs on glutathione beads, 16-mer random dsDNA library, 0.1% formaldehyde crosslink after washing; high values mean tight binding
In assay [1] the target is T1, FLI1 (Homo sapiens, UniProt Q01543 1-452).
T1 sequence: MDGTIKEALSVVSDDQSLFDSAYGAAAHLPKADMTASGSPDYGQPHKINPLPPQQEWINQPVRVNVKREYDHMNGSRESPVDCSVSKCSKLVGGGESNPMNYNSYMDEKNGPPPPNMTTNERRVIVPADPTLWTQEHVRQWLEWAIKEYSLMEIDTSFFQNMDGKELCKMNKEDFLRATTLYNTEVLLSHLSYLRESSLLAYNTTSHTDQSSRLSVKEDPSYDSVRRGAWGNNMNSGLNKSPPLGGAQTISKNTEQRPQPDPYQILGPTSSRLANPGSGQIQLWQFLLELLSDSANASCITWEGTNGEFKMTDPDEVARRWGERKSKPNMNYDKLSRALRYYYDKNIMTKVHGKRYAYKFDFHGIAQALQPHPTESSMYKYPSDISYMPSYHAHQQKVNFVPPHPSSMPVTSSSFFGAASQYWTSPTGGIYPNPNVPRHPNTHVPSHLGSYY
The settings on record: protein: recombinant; tags: N-terminal GST; dsDNA, one strand shown. In a few lines: (§1)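 Pools of DNA-barcoded human transcription factors, expressed in yeast as GST fusions on glutathione beads and combined with a tag-only sample, were incubated with 200 nmole of a 16-mer random double-stranded DNA library. Incubation took 30 min at room temperature in Tris/NaCl/DTT/glycerol buffer and was followed by washing, 0.1% formaldehyde crosslinking, proximity ligation (BsaI/T4 ligase, 1 h, 37 °C), PCR amplification and sequencing on an Illumina NextSeq500. Binding signal is the ratio of a hexamer's read frequency for a factor to its frequency for the tag-only sample.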

Assay [2] addresses T2, ELK1 (Homo sapiens, UniProt P19419 1-428).
T2 sequence: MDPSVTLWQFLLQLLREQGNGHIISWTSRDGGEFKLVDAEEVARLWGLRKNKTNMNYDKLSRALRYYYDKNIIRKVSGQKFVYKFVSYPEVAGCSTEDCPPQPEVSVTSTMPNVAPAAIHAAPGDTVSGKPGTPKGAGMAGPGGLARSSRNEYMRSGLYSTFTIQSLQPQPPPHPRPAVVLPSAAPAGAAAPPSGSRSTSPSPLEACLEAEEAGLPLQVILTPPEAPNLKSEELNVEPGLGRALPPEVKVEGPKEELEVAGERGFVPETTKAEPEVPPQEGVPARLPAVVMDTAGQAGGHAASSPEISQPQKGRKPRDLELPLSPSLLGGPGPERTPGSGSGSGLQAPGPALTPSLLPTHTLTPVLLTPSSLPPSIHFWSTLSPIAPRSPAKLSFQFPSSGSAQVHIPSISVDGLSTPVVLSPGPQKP
The settings on record: protein: recombinant; tags: N-terminal GST; dsDNA, one strand shown. The procedure, abridged: as §1

For assay [3], the target named is T3, GABPA (Homo sapiens, UniProt Q06546 1-454).
T3 sequence: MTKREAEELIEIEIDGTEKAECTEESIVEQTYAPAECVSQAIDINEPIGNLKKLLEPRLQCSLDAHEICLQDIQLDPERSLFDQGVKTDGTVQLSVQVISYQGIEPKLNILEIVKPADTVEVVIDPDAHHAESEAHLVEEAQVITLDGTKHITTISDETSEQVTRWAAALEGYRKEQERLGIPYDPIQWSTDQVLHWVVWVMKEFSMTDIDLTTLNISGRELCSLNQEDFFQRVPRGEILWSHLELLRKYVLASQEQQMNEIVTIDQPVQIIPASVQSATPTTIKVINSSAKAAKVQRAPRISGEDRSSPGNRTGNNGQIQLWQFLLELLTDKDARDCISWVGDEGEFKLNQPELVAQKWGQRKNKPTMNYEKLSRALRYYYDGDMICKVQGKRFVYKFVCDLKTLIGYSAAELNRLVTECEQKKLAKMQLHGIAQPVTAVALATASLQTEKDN
The conditions noted are these: protein: recombinant; tags: N-terminal GST; dsDNA, one strand shown. In a few lines:
as §1

Assay [4] has as its target T4, ERG (Homo sapiens, UniProt P11308 1-479).
T4 sequence: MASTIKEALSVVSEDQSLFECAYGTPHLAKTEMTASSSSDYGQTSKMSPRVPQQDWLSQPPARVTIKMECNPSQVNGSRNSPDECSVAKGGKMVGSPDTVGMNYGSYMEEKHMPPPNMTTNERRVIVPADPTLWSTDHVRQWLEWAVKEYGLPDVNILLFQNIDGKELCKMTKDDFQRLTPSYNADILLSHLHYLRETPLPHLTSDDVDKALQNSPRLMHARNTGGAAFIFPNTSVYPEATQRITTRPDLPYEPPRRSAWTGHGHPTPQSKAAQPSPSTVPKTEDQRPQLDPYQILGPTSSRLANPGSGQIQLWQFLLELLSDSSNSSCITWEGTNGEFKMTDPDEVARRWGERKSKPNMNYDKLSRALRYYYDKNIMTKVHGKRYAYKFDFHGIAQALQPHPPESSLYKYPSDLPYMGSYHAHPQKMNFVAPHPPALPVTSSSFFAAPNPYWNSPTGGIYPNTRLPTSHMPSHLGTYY
The settings on record: protein: recombinant; tags: N-terminal GST; dsDNA, one strand shown. In a few lines:
as §1

Assay [5] deals with ELF1 (Homo sapiens, UniProt P32519 1-619). The conditions noted are these: protein: recombinant; tags: N-terminal GST; dsDNA, one strand shown. In a few lines:
as §1

Assay [6] deals with T5, EHF (Homo sapiens, UniProt Q9NZC4 1-300).
T5 sequence: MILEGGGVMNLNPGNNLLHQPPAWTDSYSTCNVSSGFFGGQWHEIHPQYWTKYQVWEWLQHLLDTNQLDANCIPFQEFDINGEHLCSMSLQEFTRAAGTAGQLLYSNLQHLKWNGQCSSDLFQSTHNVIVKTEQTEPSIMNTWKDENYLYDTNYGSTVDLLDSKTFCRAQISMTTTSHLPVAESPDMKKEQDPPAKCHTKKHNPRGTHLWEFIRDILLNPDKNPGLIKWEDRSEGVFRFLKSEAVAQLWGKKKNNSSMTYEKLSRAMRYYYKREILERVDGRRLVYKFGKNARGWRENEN
The settings on record: protein: recombinant; tags: N-terminal GST; dsDNA, one strand shown. The procedure, abridged: as §1

Assay [7] deals with SPI1 (Homo sapiens, UniProt P17947 1-270). The settings on record: protein: recombinant; tags: N-terminal GST; dsDNA, one strand shown. The procedure, abridged: as §1
In assay [8] the target is SPIB (Homo sapiens, UniProt Q01892 1-262). The settings on record: protein: recombinant; tags: N-terminal GST; dsDNA, one strand shown. The procedure, abridged: as §1
Assay [9] concerns the target T6, ELK3 (Homo sapiens, UniProt P41970 1-407).
T6 sequence: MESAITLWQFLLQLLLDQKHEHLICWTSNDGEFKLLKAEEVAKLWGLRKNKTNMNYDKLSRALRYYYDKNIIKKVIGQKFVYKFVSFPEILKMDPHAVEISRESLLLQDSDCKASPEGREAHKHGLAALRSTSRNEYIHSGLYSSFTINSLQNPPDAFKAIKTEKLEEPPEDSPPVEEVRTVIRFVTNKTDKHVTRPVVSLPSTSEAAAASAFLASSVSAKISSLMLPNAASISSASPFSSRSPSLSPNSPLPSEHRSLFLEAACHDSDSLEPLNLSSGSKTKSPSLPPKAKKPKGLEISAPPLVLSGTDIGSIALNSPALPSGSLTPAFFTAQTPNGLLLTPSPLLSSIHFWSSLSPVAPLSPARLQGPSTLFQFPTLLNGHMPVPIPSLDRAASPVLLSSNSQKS
The conditions noted are these: protein: recombinant; tags: N-terminal GST; dsDNA, one strand shown. In a few lines:
as §1

For assay [10], the target named is T7, FEV (Homo sapiens, UniProt Q99581 1-238).
T7 sequence: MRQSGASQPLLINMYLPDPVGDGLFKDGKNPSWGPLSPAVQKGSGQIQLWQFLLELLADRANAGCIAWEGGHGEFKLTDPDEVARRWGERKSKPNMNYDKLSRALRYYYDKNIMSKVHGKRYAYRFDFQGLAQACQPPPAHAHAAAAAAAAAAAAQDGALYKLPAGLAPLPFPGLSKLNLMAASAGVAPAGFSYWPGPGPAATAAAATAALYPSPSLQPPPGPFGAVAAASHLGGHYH
The settings on record: protein: recombinant; tags: N-terminal GST; dsDNA, one strand shown. In a few lines:
as §1

The target of assay [11] is ETV5 (Homo sapiens, UniProt P41161 1-510). The settings on record: protein: recombinant; tags: N-terminal GST; dsDNA, one strand shown. The procedure, abridged: as §1
In assay [12] the target is HSF1 (Homo sapiens, UniProt Q00613 1-529). The conditions noted are these: protein: recombinant; tags: N-terminal GST; chain copies: 3; dsDNA, one strand shown. In a few lines:
as §1

The target in assay [13] is T8, SPIC (Homo sapiens, UniProt Q8N5J4 1-248).
T8 sequence: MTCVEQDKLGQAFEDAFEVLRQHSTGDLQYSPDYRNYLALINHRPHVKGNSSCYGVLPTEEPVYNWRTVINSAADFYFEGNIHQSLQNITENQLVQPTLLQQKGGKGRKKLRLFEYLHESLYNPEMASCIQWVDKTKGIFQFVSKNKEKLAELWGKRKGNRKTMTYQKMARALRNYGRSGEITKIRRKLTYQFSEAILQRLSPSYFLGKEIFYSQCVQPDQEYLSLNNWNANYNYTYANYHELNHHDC
The conditions noted are these: protein: recombinant; tags: N-terminal GST; dsDNA, one strand shown. In a few lines:
as §1

Assay [14] deals with ELF4 (Homo sapiens, UniProt Q99607 1-663). The conditions noted are these: protein: recombinant; tags: N-terminal GST; dsDNA, one strand shown. The procedure, abridged: as §1
The target of assay [15] is T9, ELK4 (Homo sapiens, UniProt P28324-2 1-405).
T9 sequence: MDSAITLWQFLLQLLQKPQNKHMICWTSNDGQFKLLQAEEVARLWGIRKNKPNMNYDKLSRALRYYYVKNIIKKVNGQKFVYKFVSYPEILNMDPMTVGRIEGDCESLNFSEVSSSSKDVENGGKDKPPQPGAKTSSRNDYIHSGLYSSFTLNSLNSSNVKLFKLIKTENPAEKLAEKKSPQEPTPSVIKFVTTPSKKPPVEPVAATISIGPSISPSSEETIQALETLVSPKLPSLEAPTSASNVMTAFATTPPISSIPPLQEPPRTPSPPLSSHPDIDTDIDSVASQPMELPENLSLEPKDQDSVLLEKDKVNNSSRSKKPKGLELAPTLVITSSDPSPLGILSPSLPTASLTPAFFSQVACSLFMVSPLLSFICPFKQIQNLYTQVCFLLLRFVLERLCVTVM
The conditions noted are these: protein: recombinant; tags: N-terminal GST; dsDNA, one strand shown. In a few lines:
as §1

The target of assay [16] is T10, ETV2 (Homo sapiens, UniProt O00321 1-342).
T10 sequence: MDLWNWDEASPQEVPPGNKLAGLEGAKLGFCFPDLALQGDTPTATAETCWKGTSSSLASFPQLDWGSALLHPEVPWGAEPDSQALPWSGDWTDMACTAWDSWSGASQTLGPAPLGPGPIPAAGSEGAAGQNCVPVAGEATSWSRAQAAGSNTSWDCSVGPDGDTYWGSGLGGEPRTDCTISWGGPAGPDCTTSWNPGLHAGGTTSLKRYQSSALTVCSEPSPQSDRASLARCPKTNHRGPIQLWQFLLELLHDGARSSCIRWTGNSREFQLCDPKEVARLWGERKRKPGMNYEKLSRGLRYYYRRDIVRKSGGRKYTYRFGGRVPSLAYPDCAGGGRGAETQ
The conditions noted are these: protein: recombinant; tags: N-terminal GST; dsDNA, one strand shown. The procedure, abridged:
as §1

In assay [17] the target is T11, ELF3 (Homo sapiens, UniProt P78545 1-371).
T11 sequence: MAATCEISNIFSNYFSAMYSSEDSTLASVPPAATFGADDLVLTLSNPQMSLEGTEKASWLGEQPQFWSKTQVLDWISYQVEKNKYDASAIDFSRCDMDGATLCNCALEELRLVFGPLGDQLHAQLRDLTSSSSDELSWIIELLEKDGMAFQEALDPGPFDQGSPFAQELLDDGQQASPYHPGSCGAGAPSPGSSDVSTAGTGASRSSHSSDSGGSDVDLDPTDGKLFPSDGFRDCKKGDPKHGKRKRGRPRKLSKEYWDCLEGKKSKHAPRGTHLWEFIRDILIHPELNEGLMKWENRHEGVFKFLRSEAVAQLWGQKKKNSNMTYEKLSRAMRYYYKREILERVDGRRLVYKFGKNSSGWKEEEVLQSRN
The settings on record: protein: recombinant; tags: N-terminal GST; dsDNA, one strand shown. The procedure, abridged: as §1

Assay [18] has as its target ETV1 (Homo sapiens, UniProt P50549 1-477). The conditions noted are these: protein: recombinant; tags: N-terminal GST; dsDNA, one strand shown. The procedure, abridged: as §1

Chain of ETV1 (P50549 whole entry): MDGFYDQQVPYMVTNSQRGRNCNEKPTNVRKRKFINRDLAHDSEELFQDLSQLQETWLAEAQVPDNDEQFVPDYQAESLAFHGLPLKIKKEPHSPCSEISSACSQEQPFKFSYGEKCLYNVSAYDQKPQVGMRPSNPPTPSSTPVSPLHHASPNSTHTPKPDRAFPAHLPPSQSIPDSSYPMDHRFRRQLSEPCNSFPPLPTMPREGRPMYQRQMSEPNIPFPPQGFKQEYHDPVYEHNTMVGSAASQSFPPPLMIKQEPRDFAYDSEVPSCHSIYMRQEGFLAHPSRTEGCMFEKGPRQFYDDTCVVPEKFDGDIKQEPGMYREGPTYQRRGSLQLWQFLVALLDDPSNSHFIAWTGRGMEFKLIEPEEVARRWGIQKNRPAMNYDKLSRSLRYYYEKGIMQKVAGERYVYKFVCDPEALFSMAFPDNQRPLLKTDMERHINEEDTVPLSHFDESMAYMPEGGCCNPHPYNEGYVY
Chain of ETV5 (P41161 whole entry): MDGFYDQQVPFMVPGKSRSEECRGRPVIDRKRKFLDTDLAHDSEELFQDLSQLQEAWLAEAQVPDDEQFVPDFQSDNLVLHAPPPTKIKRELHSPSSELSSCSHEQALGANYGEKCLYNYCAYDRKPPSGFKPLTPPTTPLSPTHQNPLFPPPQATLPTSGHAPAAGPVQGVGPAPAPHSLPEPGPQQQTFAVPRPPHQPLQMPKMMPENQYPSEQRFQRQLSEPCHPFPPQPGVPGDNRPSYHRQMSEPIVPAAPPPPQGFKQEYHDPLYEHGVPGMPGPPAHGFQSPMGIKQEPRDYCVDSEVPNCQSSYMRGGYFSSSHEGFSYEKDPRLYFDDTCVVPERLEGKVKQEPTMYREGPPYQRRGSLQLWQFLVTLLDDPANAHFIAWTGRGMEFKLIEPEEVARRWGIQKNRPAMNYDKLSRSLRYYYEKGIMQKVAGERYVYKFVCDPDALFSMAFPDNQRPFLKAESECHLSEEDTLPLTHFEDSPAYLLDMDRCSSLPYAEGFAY
Chain of SPIB (Q01892 whole entry): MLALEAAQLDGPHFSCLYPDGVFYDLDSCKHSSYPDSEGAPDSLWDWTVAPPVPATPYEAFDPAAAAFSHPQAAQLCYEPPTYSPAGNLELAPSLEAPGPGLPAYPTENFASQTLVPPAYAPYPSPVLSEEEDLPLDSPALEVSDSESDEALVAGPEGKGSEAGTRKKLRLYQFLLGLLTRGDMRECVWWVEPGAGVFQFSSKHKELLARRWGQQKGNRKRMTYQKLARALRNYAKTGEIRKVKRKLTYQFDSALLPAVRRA
Chain of ELF1 (P32519 whole entry): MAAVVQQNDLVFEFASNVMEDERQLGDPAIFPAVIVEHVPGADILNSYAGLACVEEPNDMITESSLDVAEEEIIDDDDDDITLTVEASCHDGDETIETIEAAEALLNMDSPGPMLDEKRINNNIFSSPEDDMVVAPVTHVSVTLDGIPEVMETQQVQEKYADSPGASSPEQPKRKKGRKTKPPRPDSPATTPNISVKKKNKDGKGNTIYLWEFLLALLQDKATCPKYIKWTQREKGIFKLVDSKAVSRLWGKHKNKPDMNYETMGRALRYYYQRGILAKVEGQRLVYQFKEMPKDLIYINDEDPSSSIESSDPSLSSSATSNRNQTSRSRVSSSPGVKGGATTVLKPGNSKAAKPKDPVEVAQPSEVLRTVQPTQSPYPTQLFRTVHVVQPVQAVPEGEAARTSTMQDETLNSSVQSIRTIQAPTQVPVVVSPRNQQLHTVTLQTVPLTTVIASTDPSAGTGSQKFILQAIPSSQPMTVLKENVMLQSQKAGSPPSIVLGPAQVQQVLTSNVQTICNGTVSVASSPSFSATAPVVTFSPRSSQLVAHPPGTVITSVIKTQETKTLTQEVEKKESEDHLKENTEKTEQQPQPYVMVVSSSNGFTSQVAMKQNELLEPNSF
Chain of ELF4 (Q99607 whole entry): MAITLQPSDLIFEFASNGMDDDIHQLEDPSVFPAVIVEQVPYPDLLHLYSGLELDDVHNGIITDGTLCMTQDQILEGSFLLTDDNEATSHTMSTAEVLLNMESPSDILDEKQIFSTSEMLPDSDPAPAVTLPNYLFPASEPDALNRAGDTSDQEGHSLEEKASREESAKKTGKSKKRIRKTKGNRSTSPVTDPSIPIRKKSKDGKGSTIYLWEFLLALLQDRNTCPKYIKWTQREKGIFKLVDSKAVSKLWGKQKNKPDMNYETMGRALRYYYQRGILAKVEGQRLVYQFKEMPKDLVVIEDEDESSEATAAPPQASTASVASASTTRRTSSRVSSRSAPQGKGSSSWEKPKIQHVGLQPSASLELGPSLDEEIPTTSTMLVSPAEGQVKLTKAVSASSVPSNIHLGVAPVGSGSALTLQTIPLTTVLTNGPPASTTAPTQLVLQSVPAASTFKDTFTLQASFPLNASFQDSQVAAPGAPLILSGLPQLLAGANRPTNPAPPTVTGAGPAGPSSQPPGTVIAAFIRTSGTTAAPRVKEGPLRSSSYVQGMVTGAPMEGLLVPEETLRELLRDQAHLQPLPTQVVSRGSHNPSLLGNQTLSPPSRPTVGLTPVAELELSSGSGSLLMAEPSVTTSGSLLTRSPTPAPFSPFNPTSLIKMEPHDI
Chain of HSF1 (Q00613 whole entry): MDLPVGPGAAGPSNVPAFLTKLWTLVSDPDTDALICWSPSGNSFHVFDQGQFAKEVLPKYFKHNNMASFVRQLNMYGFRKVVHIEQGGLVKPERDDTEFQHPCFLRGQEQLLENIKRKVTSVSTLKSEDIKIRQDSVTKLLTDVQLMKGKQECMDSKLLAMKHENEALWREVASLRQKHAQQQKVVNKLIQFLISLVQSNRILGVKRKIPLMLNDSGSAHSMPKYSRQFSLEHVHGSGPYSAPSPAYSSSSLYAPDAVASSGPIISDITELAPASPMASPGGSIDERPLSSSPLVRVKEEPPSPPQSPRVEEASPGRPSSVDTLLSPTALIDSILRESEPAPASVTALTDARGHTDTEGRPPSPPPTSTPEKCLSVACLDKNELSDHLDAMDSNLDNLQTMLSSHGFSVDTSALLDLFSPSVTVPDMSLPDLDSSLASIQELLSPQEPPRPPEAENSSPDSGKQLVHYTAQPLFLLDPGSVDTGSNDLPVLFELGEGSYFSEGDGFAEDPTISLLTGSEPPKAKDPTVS

For the sequence GGAACT, the binding signal was 1.83 fold enrichment (6-mer frequency, TF over GST control) in assay [1]; 1.8 fold enrichment (6-mer frequency, TF over GST control) in assay [2]; 1.61 fold enrichment (6-mer frequency, TF over GST control) in assay [3]; 1.89 fold enrichment (6-mer frequency, TF over GST control) in [4]; 1.72 fold enrichment (6-mer frequency, TF over GST control) in [5]; 1.8 fold enrichment (6-mer frequency, TF over GST control) in assay [6]. For the same sequence, the binding signal in assay [7] was 2.42 fold enrichment (6-mer frequency, TF over GST control); in [8], 2.03 fold enrichment (6-mer frequency, TF over GST control); in assay [9], 1.7 fold enrichment (6-mer frequency, TF over GST control); in assay [10], 1.72 fold enrichment (6-mer frequency, TF over GST control); in assay [11], 1.96 fold enrichment (6-mer frequency, TF over GST control); in [12], 1.31 fold enrichment (6-mer frequency, TF over GST control). Further, the binding signal in [13] is 2.08 fold enrichment (6-mer frequency, TF over GST control); in [14], 1.55 fold enrichment (6-mer frequency, TF over GST control); in assay [15], 1.49 fold enrichment (6-mer frequency, TF over GST control); in assay [16], 1.89 fold enrichment (6-mer frequency, TF over GST control); in assay [17] it was 1.87 fold enrichment (6-mer frequency, TF over GST control); in assay [18], 2.03 fold enrichment (6-mer frequency, TF over GST control).
